Structures are written as SMILES. Where “and” joins values, the source holds several entries; their conditions need not be identical. Equal entries are not always repeated. Inconclusive results are not listed. Entries that show only a call come without a potency. Unmarked numbers belong to inactive results. Calls of active or inactive are those of the source. Calls come from the whole dose curve; as a rule, active = well fitted cell-killing curve with a large enough effect in the repeat runs; inconclusive = weak or mixed curves, or effect the other way; inactive = flat fitted curve, though single readings scatter.
Potency is the fitted concentration of half-maximal effect.

A short description of this assay: qHTS assay to identify small molecule antagonists of the androgen receptor (AR) signaling pathway using the MDA cell line - cell viability counter screen (AID 743041; note: nearly all actives have a fitted effect of over 45% in size). The settings on record: MDA-kb2 viability, CellTiter-Fluor, 16 h, cells co-treated with R1881 androgen agonist; series mostly up to 70.3 µM; viability change, negative = cytotoxic: at the top concentration. From the text: National Center for Advancing Translational Sciences [NCATS]
NIH Chemical Genomics Center [NCGC]
U.S. Environmental Protection Agency [EPA]
National Institutes of Environmental Health Sciences [NIEHS]
National Toxicology Program [NTP]
U.S. Food and Drug Administration [FDA]
Androgen receptor (AR), a nuclear hormone receptor, plays a critical role in AR-dependent prostate cancer and other androgen related diseases. Endocrine disrupting chemicals (EDCs) and their interactions with steroid hormone receptors like AR may cause disruption of normal endocrine function as well as interfere with metabolic homeostasis, reproduction, developmental and behavioral functions. To identify the compounds that inhibit AR signaling, MDA-kb2 AR-luc cell line (from ATCC, deposited by Wilson et al.) was used to screen the Tox21 10K compound library. MDA-kb2 AR-luc cell line is human breast carcinoma cell line that was stably transfected with a luciferase reporter gene under control of the MMTV promoter containing response elements for both androgen receptor (AR) and glucocorticoid receptor (GR). The cytotoxicity of the Tox21 compound library against the MDA-kb2 AR-luc cell line was tested in parallel by measuring the cell viability using CellTiter-Fluor assay (Promega, Madison, WI) in the same wells.
Tox21 Assay Protocol Summary:
MDA-kb2 AR-luc cells were dispensed at 3,000 cells/4 uL/well of culture medium into white wall/solid-bottom 1536-well plates using a Multidrop Combi (ThermoFisher Scientific, Waltham, MA) dispenser. After the assay plates were incubated at a 37C and 0% CO2 for 5 hr, 23 nL of compounds dissolved in DMSO, positive controls or DMSO only was transferred to the assay plate by a Pintool station (Kalypsys, San Diego, CA), followed by addition of 1 uL of agonist (R1881) in culture medium using a Bioraptr Flying Reagent Dispenser (FRD) workstation (Beckman Coulter, Indianapolis, IN, USA). The plates were incubated at a 37C and 0% CO2 for 16 h. After 15.5 h incubation, 1uL of CellTiter-Fluor reagent (Promega) was added using a Bioraptr FRD to each plate for measuring cytotoxicity. The fluorescence intensity was quantified on a ViewLux plate reader (PerkinElmer, Shelton, CT) following 30 min incubation at 37C and 0% CO2.
In general terms: qHTS replaces the single test concentration by a dilution series.
For `Nc1ncn[nH]1`, the Potency entry is “inactive”.
Turning to `CNC(=S)S`, the Potency entry was “inactive”.
For `Clc1ccc(C(Cl)(Cl)Cl)cc1`, the “viability change, negative = cytotoxic” value was 34.5% [at 95 µM].
Consider `Brc1ccc(Br)cc1`, for which the Potency entry was “inactive”.
On the same count and under the same terms, with `CCOC(=O)c1ccccc1N` the entry was “inactive”.
Still for that read-out and setting: next, `N#Cc1c(Cl)c(Cl)c(Cl)c(C#N)c1Cl`: 4.76 µM (active) and 6.11 µM (active); `O=C(O)c1nn(Cc2ccc(Cl)cc2Cl)c2ccccc12`: “inactive”.
Still for that read-out and setting: with `Cl` the entry was “inactive”; with `C=C(C)C#N`, “inactive”.
Consider `CS(=O)(=O)NC(=O)c1cc(Oc2ccc(C(F)(F)F)cc2Cl)ccc1[N+](=O)[O-]`, for which the Potency result is “inactive”.
On the same count and under the same terms, with `CCCCOC(=O)COC(=O)c1ccccc1C(=O)OCCCC` the entry was “inactive”; with `CCC[CH2][Sn]([Cl])([CH2]CCC)[CH2]CCC`, 1.22 µM (active) and 2.17 µM (active); with `O=C(O)CF`, “inactive”.
Still for that read-out and setting: with `CC(C)=CC1C(C(=O)OCN2C(=O)C3=C(CCCC3)C2=O)C1(C)C` (stereo not given) the entry was “inactive”; with `c1ccc(C2CO2)cc1` (stereo not given), “inactive”.
Still for that read-out and setting: with `C[C@]12CCC(=O)C=C1CC[C@@H]1[C@@H]2CC[C@@]2(C)[C@H]1CC[C@]2(C)O` the entry was “inactive”; with `CC(C)Nc1ccc(Nc2ccccc2)cc1`, 68.3 µM (active) and 61.1 µM (active).
As to `Cc1ccc(N=CN(C)C=Nc2ccc(C)cc2C)c(C)c1`, the Potency result was “inactive”.
Same read-out and setting: with `CCCCCCCC[N+](C)(CCCCCCCC)CCCCCCCC` the figure was 17.2 µM (active) and 2.73 µM (active) and 15.4 µM (active); with `CNC(=O)Oc1cccc2c1OC(C)(C)C2`, “inactive”; with `O=C1Nc2ccc(Cl)cc2C(c2ccccc2)=NC1O` (stereo not given), “inactive”.
Consider `CCCCC(C#N)(Cn1cncn1)c1ccc(Cl)cc1` (stereo not given), for which the Potency entry is “inactive”.
On to `CC(C)CON=O`, for which the “viability change, negative = cytotoxic” value is 1.81% [at 32.5 µM].
As to `N#Cc1cccnc1`, the Potency entry is “inactive”.
For `CCC/C=N/O`, the Potency entry is “inactive”.
On to `CC1CC(=O)O1` (stereo not given), for which the Potency result is “inactive”.
For `CC1=C(C(=O)Nc2ccccc2)SCCO1`, the Potency entry was “inactive”.
With `CCOP(=S)(OCC)OP(=S)(OCC)OCC`, the Potency result is “inactive”.
Consider `CN(C)P(=O)(N(C)C)N(C)C`, for which the Potency result was “inactive”.
Turning to `O=[N+]([O-])c1ccc(Cl)c([N+](=O)[O-])c1`, the Potency was 15.6 µM (active) and 13.7 µM (active).
The same measure, in the same setting: next, `CCOP(=O)(OCC)OCC`: “inactive”; `ClCc1ccccn1`: “inactive”.
On the same count and under the same terms, next, `CCCCCCCCCCCCCl`: “inactive”.
For `O=C1C(Cl)=C(Cl)C(=O)c2ccccc21`, the “viability change, negative = cytotoxic” value is 5.1%.
For the compound `C[N+](C)(C)CC(=O)[O-]`, the Potency result was “inactive”.
The same measure, in the same setting: next, `NN=C(N)N`: “inactive”.
Same read-out and setting: next, `Clc1cccc(C(Cl)(Cl)Cl)n1`: “inactive”.
Consider `CN(C)c1nc(=O)n(C2CCCCC2)c(=O)n1C`, for which the Potency result was “inactive”.
In the case of `ClCC(Cl)CCl`, the Potency entry was “inactive”.
On the same count and under the same terms, with `ClC(Cl)(Cl)c1ccccc1` the entry was “inactive”.

These data come from PubChem BioAssay (Tox21).
